# A number with no mark means an inactive call. Calls follow the shape of the dose curve; as a rule, active = well fitted curve in the direction sought with a large enough effect; inactive = no such curve, though single readings can be large or run the other way.
# Biological target: Lysosomal alpha-glucosidase (Homo sapiens) (UniProt P10253)
# Assay: qHTS Assay for Inhibitors and Activators of N370S glucocerebrosidase as a Potential Chaperone Treatment of Gaucher Disease: Alpha-Glucosidase Counterscreen
# Settings: purified human alpha-glucosidase, 4MU-alpha-glucoside fluorescence
# Description: NIH Chemical Genomics Center [NCGC] NIH Molecular Libraries Probe Production Centers Network [MLPCN] MLPCN Grant: MH086442-01 Assay Submitter (PI): Wei Zheng Glucocerebrosidase (GC) catalyzes the hydrolysis of beta-glucocerebroside to glucose and ceramide in lysosomes. Mutations in the glucocerebrosidase gene result in Gaucher disease, an autosomal recessive lysosomal storage disorder. Many of the mutations encountered in patients with Gaucher disease are missense alterations that may cause misfolding, decreased stability and/or mistrafficking of this lysosomal protein. […] These inhibitors include iminosugar analogs and three non-iminosugar inhibitors identified from a previous HTS of 62,000 compounds with the wild type recombinant enzyme. However, the enhancement of enzyme activity by the chaperone action of an enzyme inhibitor must be balanced against the direct inhibition of the enzyme. An enzyme activator could also function as a chaperone by binding to the enzyme and helping to correct its misfolding and mistrafficking. While activators for GC have not yet been identified, they may have better therapeutic potential than inhibitors. Therefore the discovery and development of chemical activators may provide a new strategy for the chaperone therapy. To characterize compound selectivity, selected hits from the primary screen were screened against purified alpha-glucosidase, a related sugar hydrolase. Alpha-glucosidase is responsible for hydrolysis of terminal, non-reducing 1,4-linked alpha-D-glucose residues with release of alpha-D-glucose.
# NCGC Assay Protocol Summary: This is a fluorogenic enzyme assay with 4-methylumbelliferyl-alpha-D-[…] as the substrate and human alpha-glucosidase as the enzyme preparation. Upon the hydrolysis of this fluorogenic substrate, the resulting product, 1. 4-methyllumbelliferone, can be excited at 365 nm and emits at 440 nm which can be detected by a standard fluorescence plate reader. Data were normalized to the controls for basal activity (without enzyme) and 100% activity (with enzyme). The AC50 values were determined from concentration-response data modeled with the standard Hill equation. Assay buffer: 50 mM citric acid (titrated with potassium phosphate to pH 5.0), 0.005% Tween-20, pH 5.0. (pH 5.0 is an optimal condition for this enzyme assay) 1536-well assay protocol for the human alpha-glucosidase: (1) Add 2 ul/well of enzyme (4 nM final) (2) Add 23 nL compounds in DMSO solution. The final titration was 0.7 nM to 77 uM. (3) Add 1 ul of substrate (400 uM final) (4) Incubate at room temperature for 20 min. (5) Add 2 ul stop solution (1M NaOH and 1M Glycine mixture, pH 10) (6) Detect the assay plate in a ViewLux plate reader (PerkinElmer) with Ex=365 nm and Em=440nm. Keywords: Alpha-glucosidase, Pompe Disease, pharmacological chaperone, chaperone therapy, high throughput screening, alpha-glucosidase inhibitor, MLSMR, MLSCN, NIH Roadmap, qHTS and NCGC
row,SMILES,max response
1,O=[N+]([O-])c1cccc(S(=O)(=O)N2CCN(c3nc(-c4ccccc4)nc4ccccc34)CC2)c1,-5.2%
2,O=S(=O)(c1ccc(C(F)(F)F)cc1)N1CCN(c2nc(-c3ccccc3)nc3ccccc23)CC1,-6.24%
3,O=S(=O)(c1ccc2ccccc2c1)N1CCN(c2nc(-c3cccs3)nc3ccccc23)CC1,-7.23%
4,O=S(=O)(c1ccc2ccccc2c1)N1CCN(c2nc(-c3ccccc3)nc3ccccc23)CC1,-4.15%
5,O=S(=O)(c1ccccc1Br)N1CCN(c2nc(-c3cccs3)nc3ccccc23)CC1,-2.87%
6,O=S(=O)(c1ccc2c(c1)CCCC2)N1CCN(c2nc(-c3ccccc3)nc3ccccc23)CC1,-8.51%
7,N#Cc1ccc(S(=O)(=O)N2CCN(c3nc(-c4ccccc4)nc4ccccc34)CC2)cc1,-5.2%
8,O=S(=O)(c1ccc2c(c1)OCCO2)N1CCN(c2nc(-c3cccs3)nc3ccccc23)CC1,-3.67%
9,O=S(=O)(c1ccc(Cl)cc1)N1CCN(c2nc(-c3ccc(Cl)cc3)nc3ccccc23)CC1,1.68%
10,COc1ccc(-c2nc(N3CCN(S(=O)(=O)c4ccccc4)CC3)c3ccccc3n2)cc1,-7.46%
11,O=S(=O)(c1ccc2c(c1)OCCO2)N1CCN(c2nc(-c3ccccc3)nc3ccccc23)CC1,-3.22%
12,O=S(=O)(c1ccc(Cl)cc1)N1CCN(c2nc(-c3ccc(F)cc3)nc3cc(Cl)ccc23)CC1,-5.47%
13,O=S(=O)(c1ccccc1C(F)(F)F)N1CCN(c2nc(-c3ccccc3)nc3ccccc23)CC1,-7.6%
14,COc1ccc(-c2nc(N3CCN(S(=O)(=O)c4ccc(C)cc4)CC3)c3ccccc3n2)cc1,-0.975%
15,O=S(=O)(c1ccc2c(c1)CCC2)N1CCN(c2nc(-c3ccccc3)nc3ccccc23)CC1,-9.75%
16,NS(=O)(=O)c1ccc(S(=O)(=O)N2CCN(c3nc(-c4cccs4)nc4ccccc34)CC2)cc1,-10.5%
17,O=S(=O)(c1ccc(F)cc1)N1CCN(c2nc(-c3cccc(Br)c3)nc3ccccc23)CC1,-5.01%
18,O=S(=O)(c1ccccc1Cl)N1CCN(c2nc(-c3cccs3)nc3ccccc23)CC1,-12.9%
19,NS(=O)(=O)c1ccc(S(=O)(=O)N2CCN(c3nc(-c4ccccc4)nc4ccccc34)CC2)cc1,-7.36%
20,CCOc1ccc(S(=O)(=O)N2CCN(c3nc(-c4ccccc4)nc4ccccc34)CC2)cc1OCC,-7.31%
21,COc1ccc(-c2nc(N3CCN(S(=O)(=O)c4ccc(F)cc4)CC3)c3ccccc3n2)cc1,-2.56%
22,O=S(=O)(c1ccc2c(c1)CCCC2)N1CCN(c2nc(-c3cccs3)nc3ccccc23)CC1,-7.5%
23,O=S(=O)(c1ccc(F)cc1)N1CCN(c2nc(-c3cccs3)nc3cc(Cl)ccc23)CC1,-15.8%
24,O=S(=O)(c1ccc(OC(F)(F)F)cc1)N1CCN(c2nc(-c3cccs3)nc3ccccc23)CC1,-3.54%
25,O=[N+]([O-])c1ccccc1S(=O)(=O)N1CCN(c2nc(-c3cccs3)nc3ccccc23)CC1,-3.63%
26,O=S(=O)(c1cccc(Cl)c1)N1CCN(c2nc(-c3cccs3)nc3ccccc23)CC1,-11.5%
27,Cc1ccc(-c2nc(N3CCN(S(=O)(=O)c4ccc(F)cc4)CC3)c3ccc(Cl)cc3n2)cc1,-14.5%
28,O=S(=O)(c1ccccc1C(F)(F)F)N1CCN(c2nc(-c3cccs3)nc3ccccc23)CC1,-3.11%
29,N#Cc1ccc(S(=O)(=O)N2CCN(c3nc(-c4cccs4)nc4ccccc34)CC2)cc1,-5.53%
30,O=S(=O)(c1ccc(F)cc1)N1CCN(c2nc(-c3ccccc3)nc3cc(Cl)ccc23)CC1,-12.7%
